Data from ChEMBL document CHEMBL3433997, “St. Jude Leishmania screening dataset” (2016).

Experiments:
Format in all cases: functional
[1] = biological target: Solute carrier family 2, facilitated glucose transporter member 1 (Homo sapiens) (UniProt P11166); experiment: ST_JUDE_LEISH: Cytotoxicity at 2uM final concentration against transgenic Leishmania Mexicana promastigotes LmGLUT1 that are glucose transport deficient and complemented with the human glucose transporter GLUT1. Activity is measured by DNA content using SYBR green in vitro
Sequence of Solute carrier family 2, facilitated glucose transporter member 1 (Homo sapiens) (P11166 whole entry): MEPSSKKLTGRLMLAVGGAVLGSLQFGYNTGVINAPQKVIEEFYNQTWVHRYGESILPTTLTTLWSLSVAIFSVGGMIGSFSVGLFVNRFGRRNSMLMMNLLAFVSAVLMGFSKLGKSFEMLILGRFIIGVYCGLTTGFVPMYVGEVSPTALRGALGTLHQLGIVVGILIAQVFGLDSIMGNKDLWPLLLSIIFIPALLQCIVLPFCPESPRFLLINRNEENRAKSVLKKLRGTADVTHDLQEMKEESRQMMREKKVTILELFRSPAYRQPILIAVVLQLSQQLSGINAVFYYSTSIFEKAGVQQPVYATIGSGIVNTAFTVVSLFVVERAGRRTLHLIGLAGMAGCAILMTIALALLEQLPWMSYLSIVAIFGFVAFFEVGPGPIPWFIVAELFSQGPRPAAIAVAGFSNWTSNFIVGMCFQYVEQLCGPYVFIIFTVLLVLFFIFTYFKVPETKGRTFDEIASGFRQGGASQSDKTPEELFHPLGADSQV

[2] = biological target: Hexose transporter 1 (Plasmodium falciparum) (UniProt O97467); experiment: ST_JUDE_LEISH: Cytotoxicity at 2uM final concentration against transgenic Leishmania Mexicana promastigotes LmPfHT that are glucose transport deficient and complemented with the Plasmodium falciparum hexose transporter. Activity is measured by DNA content using SYBR green in vitro
[3] = biological target: Glucose transporter (Leishmania mexicana) (UniProt O61059); experiment: ST_JUDE_LEISH: Cytotoxicity at 2uM final concentration against transgenic Leishmania Mexicana promastigotes LmGT2 that are glucose transport deficient and complemented with the L. Mexicana glucose transporter 2. Activity is measured by DNA content using SYBR green in vitro

SMILES | inhibition [1] | inhibition [2] | inhibition [3]
N=c1c2c(n(Cc3cccc(Cl)c3)c3c1CCC3)CCCC2 | 40.7% | 49.2% | 20.4%
O=C(CCCCCNC(=O)c1ccc(O)c(-c2ccc(Cl)c(Cl)c2)c1)NCc1cccc2ccccc12 | 2.63% | 2.12% | 3.98%
Cc1cc2cc(-c3ccc(CN)cc3)ccc2nc1N | -1.44% | 1.71% | -3.5%
O=[N+]([O-])c1ccc(N/C(=N\c2ccccc2Br)NC2CCCc3ccccc32)c(O)c1 (stereo not drawn) | 0.73% | -1.02% | -1.9%
COc1ccc(Cl)cc1N1CCN(CCCNC(=O)c2ccc(-c3nc4cc(Cl)c(C)cc4[nH]3)c(F)c2)CC1 | 1.96% | 0.19% | 0.07%
COc1c(C2CCN(CCCCNC(=O)c3cc(-c4ccc(C#N)cc4)n[nH]3)CC2)ccc2c1CCCC2 | -0.72% | 0.62% | 1.75%
Nc1nc(N)c2c(ccc3nn(Cc4cccnc4)cc32)n1 | 5.81% | 5.44% | 4.81%
CCOc1ccccc1C(=O)Nc1cccc(-c2nc3ncccn3c2C)c1 | 2.41% | -0.3% | -0.34%
CS(=O)(=O)N(c1ccc(F)cc1)c1cc(C(=O)N[C@@H](Cc2ccccc2)[C@H](O)CNCc2cccc(C(F)(F)F)c2)cc(N2CCCC2=O)c1 | 1.67% | -0.54% | -1.53%
Oc1ccc(Nc2nc(NCc3ccco3)c3ccccc3n2)cc1 | 25.1% | 20.8% | 10.9%
N#Cc1ccc(-c2ccc(C(=O)NCCCCN3CCC(c4cc(Br)c5c(c4O)CCCC5)CC3)cc2)cc1 | 0.25% | 0.94% | -0.42%
CN(C)C(CNC(=O)c1cc(-c2ccncc2)c(-c2ccc(Cl)c(O)c2)o1)c1ccccc1 (stereo not drawn) | 1.95% | 1.6% | 8.87%
Fc1ccc2[nH]c(-c3ccc(-c4ccc(CNCCN5CCNCC5)cc4)cc3)nc2c1 | -0.25% | 1.53% | 0.99%
O=C(/C=C/c1ccc(Cl)c(Cl)c1)NCCCCCN1CCC(NC(=O)Nc2ccccc2F)CC1 | 0.1% | 4.13% | -0.91%
COc1ccc(NC(=O)/C=C/c2ccccc2Cl)cc1OCCN1CCC(Cc2cc3ccccc3[nH]2)CC1 | 3.32% | 1.85% | -2.57%
Cc1ccc(CNC(=O)[C@H](CCCN)Nc2nc(NCC3CCCCC3)ncc2C)cc1 | 3.55% | 2.8% | 2.97%
